# Measurements from the supplement of paper PMC12282887.
# ± gives the standard deviation of the averaged measurements.
# Legend:
# Assay in all cases: promoter activity interaction Z-score (Lux/OD deviation from empty-vector control); higher = stronger promoter induction by the compound
# [1] = tested on: E. coli BW25113 acrABp lux reporter
# Method in brief: (§1)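 OD600 and luminescence of E. coli BW25113 reporter cultures (40 µl LB Lennox, 384-well plates, 37°C) were measured every 30 min for 12 h. Integration ran over 0–8 h for wild type or 1–9 h for deletion strains, and wells with growth below 10% of the median were dropped. The score is the Z-transformed residual of growth-normalised luminescence fitted against a control.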
# [2] = tested on: E. coli BW25113 marRABp lux reporter
# Method in brief: as §1
# [3] = tested on: E. coli BW25113 micFp lux reporter
# Method in brief: as §1
# [4] = tested on: E. coli BW25113 ompFp lux reporter
# Method in brief: as §1
# [5] = tested on: E. coli BW25113 robp lux reporter
# Method in brief: as §1
# [6] = tested on: E. coli BW25113 soxSp lux reporter
# Method in brief: as §1
# [7] = tested on: E. coli BW25113 tolCp lux reporter
# Method in brief: as §1
# [8] = 17.8 µg/ml, genetic background: wild type
# [9] = 17.8 µg/ml, genetic background: ΔmarA
# [10] = 17.8 µg/ml, genetic background: Δrob
# [11] = 17.8 µg/ml, genetic background: ΔsoxS
# [12] = 35.7 µg/ml, genetic background: wild type
# [13] = 35.7 µg/ml, genetic background: ΔmarA
# [14] = 35.7 µg/ml, genetic background: Δrob
# [15] = 35.7 µg/ml, genetic background: ΔsoxS
# [16] = 71.3 µg/ml, genetic background: wild type
# [17] = 71.3 µg/ml, genetic background: ΔmarA
# [18] = 71.3 µg/ml, genetic background: Δrob
# [19] = 71.3 µg/ml, genetic background: ΔsoxS
# [20] = 142.7 µg/ml, genetic background: wild type
# [21] = 142.7 µg/ml, genetic background: ΔmarA
# [22] = 142.7 µg/ml, genetic background: Δrob
# [23] = 142.7 µg/ml, genetic background: ΔsoxS
smiles,measurement,setting,value
O=C(/C=C/C=C/c1ccc2c(c1)OCO2)N1CCCCC1 [Piperine],promoter activity interaction Z-score,[1]; [8],0.246 ± 0.24
same,promoter activity interaction Z-score,[1]; [9],2.16 ± 0.78
same,promoter activity interaction Z-score,[1]; [10],-0.45 ± 0.37
same,promoter activity interaction Z-score,[1]; [11],-0.228 ± 0.025
same,promoter activity interaction Z-score,[1]; [12],-0.267 ± 0.27
same,promoter activity interaction Z-score,[1]; [13],-0.218 ± 0.58
same,promoter activity interaction Z-score,[1]; [14],-0.35 ± 0.11
same,promoter activity interaction Z-score,[1]; [15],-0.339 ± 0.26
same,promoter activity interaction Z-score,[1]; [16],0.114 ± 0.35
same,promoter activity interaction Z-score,[1]; [17],1.19 ± 0.28
same,promoter activity interaction Z-score,[1]; [18],-0.349 ± 0.35
same,promoter activity interaction Z-score,[1]; [19],-0.246 ± 0.6
same,promoter activity interaction Z-score,[1]; [20],-0.023 ± 0.22
same,promoter activity interaction Z-score,[1]; [21],0.484 ± 0.7
same,promoter activity interaction Z-score,[1]; [22],-0.275 ± 0.24
same,promoter activity interaction Z-score,[1]; [23],0.0345 ± 0.17
same,promoter activity interaction Z-score,[2]; [8],-0.274 ± 0.019
same,promoter activity interaction Z-score,[2]; [9],-0.301 ± 0.051
same,promoter activity interaction Z-score,[2]; [10],-0.434 ± 0.098
same,promoter activity interaction Z-score,[2]; [11],-0.317 ± 0.29
same,promoter activity interaction Z-score,[2]; [12],-0.476 ± 0.17
same,promoter activity interaction Z-score,[2]; [13],-0.752 ± 0.41
same,promoter activity interaction Z-score,[2]; [14],-0.43 ± 0.21
same,promoter activity interaction Z-score,[2]; [15],-0.378 ± 0.24
same,promoter activity interaction Z-score,[2]; [16],-0.335 ± 0.037
same,promoter activity interaction Z-score,[2]; [17],-0.48 ± 0.25
same,promoter activity interaction Z-score,[2]; [18],-0.399 ± 0.2
same,promoter activity interaction Z-score,[2]; [19],-0.463 ± 0.46
same,promoter activity interaction Z-score,[2]; [20],-0.425 ± 0.28
same,promoter activity interaction Z-score,[2]; [21],-0.375 ± 0.13
same,promoter activity interaction Z-score,[2]; [22],-0.33 ± 0.27
same,promoter activity interaction Z-score,[2]; [23],-0.0869 ± 0.48
same,promoter activity interaction Z-score,[3]; [8],0.0366 ± 0.31
same,promoter activity interaction Z-score,[3]; [9],-0.191 ± 0.14
same,promoter activity interaction Z-score,[3]; [10],0.0158 ± 0.19
same,promoter activity interaction Z-score,[3]; [11],-0.381 ± 0.062
same,promoter activity interaction Z-score,[3]; [12],-0.332 ± 0.016
same,promoter activity interaction Z-score,[3]; [13],-0.0943 ± 0.12
same,promoter activity interaction Z-score,[3]; [14],0.0827 ± 0.3
same,promoter activity interaction Z-score,[3]; [15],-0.204 ± 0.038
same,promoter activity interaction Z-score,[3]; [16],0.0474 ± 0.091
same,promoter activity interaction Z-score,[3]; [17],-0.151 ± 0.15
same,promoter activity interaction Z-score,[3]; [18],-0.00444 ± 0.34
same,promoter activity interaction Z-score,[3]; [19],-0.417 ± 0.16
same,promoter activity interaction Z-score,[3]; [20],0.0188 ± 0.37
same,promoter activity interaction Z-score,[3]; [21],0.0457 ± 0.14
same,promoter activity interaction Z-score,[3]; [22],-0.043 ± 0.02
same,promoter activity interaction Z-score,[3]; [23],-0.135 ± 0.14
same,promoter activity interaction Z-score,[4]; [8],-0.0829 ± 0.54
same,promoter activity interaction Z-score,[4]; [9],-1.35 ± 0.34
same,promoter activity interaction Z-score,[4]; [10],-0.822 ± 0.25
same,promoter activity interaction Z-score,[4]; [11],-0.433 ± 0.063
same,promoter activity interaction Z-score,[4]; [12],-0.415 ± 0.064
same,promoter activity interaction Z-score,[4]; [13],-1.08 ± 0.24
same,promoter activity interaction Z-score,[4]; [14],-0.634 ± 0.12
same,promoter activity interaction Z-score,[4]; [15],-0.567 ± 0.14
same,promoter activity interaction Z-score,[4]; [16],-0.476 ± 0.17
same,promoter activity interaction Z-score,[4]; [17],-1.71 ± 0.16
same,promoter activity interaction Z-score,[4]; [18],-0.778 ± 0.1
same,promoter activity interaction Z-score,[4]; [19],-1.09 ± 0.28
same,promoter activity interaction Z-score,[4]; [20],-0.342 ± 0.011
same,promoter activity interaction Z-score,[4]; [21],-0.966 ± 0.094
same,promoter activity interaction Z-score,[4]; [22],-0.486 ± 0.29
same,promoter activity interaction Z-score,[4]; [23],-0.548 ± 0.51
same,promoter activity interaction Z-score,[5]; [8],0.172 ± 0.75
same,promoter activity interaction Z-score,[5]; [9],-0.36 ± 0.095
same,promoter activity interaction Z-score,[5]; [10],0.172 ± 1.4
same,promoter activity interaction Z-score,[5]; [11],-0.316 ± 0.4
same,promoter activity interaction Z-score,[5]; [12],0.097 ± 0.42
same,promoter activity interaction Z-score,[5]; [13],-1.12 ± 0.12
same,promoter activity interaction Z-score,[5]; [14],-0.276 ± 0.084
same,promoter activity interaction Z-score,[5]; [15],-0.113 ± 0.51
same,promoter activity interaction Z-score,[5]; [16],-0.241 ± 0.27
same,promoter activity interaction Z-score,[5]; [17],-0.584 ± 0.63
same,promoter activity interaction Z-score,[5]; [18],0.349 ± 1.6
same,promoter activity interaction Z-score,[5]; [19],-0.312 ± 0.18
same,promoter activity interaction Z-score,[5]; [20],1.83 ± 1.8
same,promoter activity interaction Z-score,[5]; [21],0.000795 ± 0.15
same,promoter activity interaction Z-score,[5]; [22],0.186 ± 0.23
same,promoter activity interaction Z-score,[5]; [23],0.201 ± 0.43
same,promoter activity interaction Z-score,[6]; [8],0.109 ± 0.15
same,promoter activity interaction Z-score,[6]; [9],-0.193 ± 0.12
same,promoter activity interaction Z-score,[6]; [10],0.0591 ± 0.33
same,promoter activity interaction Z-score,[6]; [11],-0.222 ± 0.045
same,promoter activity interaction Z-score,[6]; [12],-0.168 ± 0.034
same,promoter activity interaction Z-score,[6]; [13],-0.0932 ± 0.073
same,promoter activity interaction Z-score,[6]; [14],0.0518 ± 0.4
same,promoter activity interaction Z-score,[6]; [15],-0.0694 ± 0.036
same,promoter activity interaction Z-score,[6]; [16],0.0967 ± 0.17
same,promoter activity interaction Z-score,[6]; [17],-0.245 ± 0.091
same,promoter activity interaction Z-score,[6]; [18],0.0476 ± 0.29
same,promoter activity interaction Z-score,[6]; [19],-0.421 ± 0.13
same,promoter activity interaction Z-score,[6]; [20],-0.0465 ± 0.24
same,promoter activity interaction Z-score,[6]; [21],-0.324 ± 0.079
same,promoter activity interaction Z-score,[6]; [22],-0.0385 ± 0.2
same,promoter activity interaction Z-score,[6]; [23],-0.403 ± 0.12
same,promoter activity interaction Z-score,[7]; [8],0.553 ± 0.54
same,promoter activity interaction Z-score,[7]; [9],0.188 ± 1.3
same,promoter activity interaction Z-score,[7]; [10],0.472 ± 2.8
same,promoter activity interaction Z-score,[7]; [11],-0.947 ± 0.95
same,promoter activity interaction Z-score,[7]; [12],0.236 ± 0.38
same,promoter activity interaction Z-score,[7]; [13],-0.452 ± 0.27
same,promoter activity interaction Z-score,[7]; [14],-0.598 ± 1.4
same,promoter activity interaction Z-score,[7]; [15],-0.521 ± 0.018
same,promoter activity interaction Z-score,[7]; [16],0.515 ± 0.49
same,promoter activity interaction Z-score,[7]; [17],-0.357 ± 0.42
same,promoter activity interaction Z-score,[7]; [18],-0.0523 ± 0.77
same,promoter activity interaction Z-score,[7]; [19],0.108 ± 1.1
same,promoter activity interaction Z-score,[7]; [20],0.274 ± 0.22
same,promoter activity interaction Z-score,[7]; [21],0.331 ± 2.3
same,promoter activity interaction Z-score,[7]; [22],-0.437 ± 0.62
same,promoter activity interaction Z-score,[7]; [23],-0.524 ± 0.86
